PubChem BioAssay (NCI)
About 83,000 compounds went through this panel and 20% of them were active in at least one assay; those are over-represented in the sample as a whole.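 Note: values are percent growth. 100 is the growth of untreated cells, values between 100 and 0 indicate rising inhibition; between -100 and 0 indicates cell death.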 Active and inactive are the calls of the source. How the source made its calls: active means growth percent below 10; inactive means the rest.

test system: HL-60(TB) leukemia; test: NCI-60 one-dose screen, 48 h (100 = growth as untreated, 0 = no growth, -100 = all killed); details: 10 µM unless noted

SMILES	growth
N#Cc1c(-c2ccc(F)cc2)nc(SCc2ccc(F)cc2)nc1N1CCNCC1	-7.81% (active)
COc1c(B(O)O)cc(F)cc1-c1nc2ccc3[nH]ncc3c2c2c1COCC2	22.5% (inactive)
FC(F)(F)CN1CCN(CCn2c(C(F)(F)F)cc3c(Cl)ncnc32)CC1	-65.2% (active)
CCOC(=O)C(Cc1ccccc1)N1C(=O)/C(=C/N2N=C(c3ccc(OC)cc3)CC2c2ccc3ccccc3c2)SC1=S (configuration not stated)	-18.4% (active)
COc1ccc(-c2nc3ccc(-c4nnc(SCc5ccccc5)o4)cc3[nH]2)cc1	16.3% (inactive)
COc1ccc(C2c3sc4ccc(C)cc4c3Oc3nc[nH]c(=O)c32)cc1 (configuration not stated)	85.2% (inactive)
O=C1Nc2cc(-c3ccc(NS(=O)(=O)c4ccc(-c5ccccc5)cc4)cc3)ccc2/C1=C/c1ccc[nH]1	31% (inactive)
COc1cc(CNC(=O)C[C@H](C)CCC=C(C)C)ccc1OCc1cn(-c2ccc(Br)cc2)nn1	88.4% (inactive)
COc1ccc(NC(=O)Nc2ccc(OCC(=O)N=Nc3c(O)[nH]c4ccc([N+](=O)[O-])cc34)cc2)cc1	99% (inactive)
CC12CC[C@@H]3[C@]4(C)COC(c5cn[nH]c5-c5cccc(Br)c5)O[C@@H]4CC[C@@]3(C)[C@@H]1CC(C1=CCOC1=O)O2 (some centres not stated)	13% (inactive)
Clc1ccc(CNc2nc(SCCN3CCOCC3)nc3c2cnn3CC(Cl)c2ccc(Br)cc2)cc1 (configuration not stated)	-9.78% (active)
CC(=O)C[n+]1cccc2c3ccccc3ccc21	85% (inactive)
CN1C/C(=C\c2ccc(O)cc2O)c2[o+]c3cc(O)ccc3cc2C1	46.8% (inactive)
CCOC(=O)/C(F)=C/C1CC1CCc1ccc(OCC)cc1 (configuration not stated)	101% (inactive)
CCCn1c(=O)c2[nH]c(-c3ccc(OCc4nc5ccc(C)cc5[nH]4)cc3)nc2n(CCC)c1=O	4.56% (active)
CC1(c2cc3cc(Br)ccc3oc2=O)NC(=O)c2c(/C=C/C(=O)OC3CC4CCC3(C)C4(C)C)cccc2N1 (configuration not stated)	48.9% (inactive)

SMILES	growth
Cn1cc(-c2cc(N)n3nc(-c4cn(C)c5ccc(Cl)cc45)cc3n2)c2ccccc21	92.5% (inactive)
C#CCOc1cc(N(CC)CC)ccc1C(C(=O)NC(C)(C)C)N(C(=O)C1CCc2cc(F)ccc2O1)c1ccc(F)cc1F (configuration not stated)	6.7% (active)
COc1ccc(N=Nc2c(N)nn3c(-c4ccc5c(c4)C=S=C5)ccnc23)cc1	37.7% (inactive)
CC(=O)OCC1OC(OC2C(COC(C)=O)OC(n3cc(COc4ccc5ccc(=O)oc5c4)nn3)C(OC(C)=O)C2OC(C)=O)C(OC(C)=O)C(OC(C)=O)C1OC(C)=O (configuration not stated)	103% (inactive)
CN1CCN(C(=O)Oc2cc3c(c4ccccc24)[C@H](CCl)CN3C(=O)c2cc3cc(OCCCN4CCC4)ccc3[nH]2)[C@@H]2CSSC[C@H]21	-25.8% (active)
O=c1[nH]c2ccccc2cc1COc1ccc(Nc2nccc(-c3ccc(Cl)cc3)n2)cc1	95% (inactive)
CN(C)c1nc(NCCNS(=O)(=O)c2ccc(C3=Nc4c(N)nc(N)nc4NC(c4ccc(Cl)cc4)C3)cc2)nc(Nc2ccc(F)cc2)n1 (configuration not stated)	-13.8% (active)
COc1ccc(NC(=O)Cn2c(/C=C/c3ccc(N(C)C)cc3)nc3ccccc3c2=O)cc1	82.2% (inactive)
COc1cc2cc(C(=O)N3C[C@@H](CCl)c4c3cc(OC(=O)N(C)CCSSCCN3CCOCC3)c3ccccc43)[nH]c2c(OC)c1OC	-39.6% (active)
CCCSc1nc(Nc2ccc(S(N)(=O)=O)cc2)c(C#N)c(-c2ccc(Cl)cc2)n1	46.3% (inactive)
C(=C\c1cc(/C=C/c2ccccc2)c2ccccc2n1)/c1ccccc1	2.48% (active)
COc1ccc2c(c1)C(Sc1ccc(Br)cc1)c1c(nc(N)c(C#N)c1N)O2 (configuration not stated)	78% (inactive)
COc1ccc(C2=NN(c3ccccc3)C(c3ccc(OC)c(OCc4ccccc4)c3)C2)cc1OC (configuration not stated)	100% (inactive)
CC(C)C1=C[C@@]23CC[C@@H]4[C@](C)(CCC[C@]4(C)C(=O)NCc4ccccc4)[C@H]2C[C@@H]1[C@H]1C(=O)OC(=O)[C@H]13	3.62% (active)
O=C(c1ccc(O)cc1)C1[C@H](c2ccc(Cl)cc2)[C@@H](c2ccccc2)NC12C(=O)Nc1ccc(Br)cc12 (some centres not stated)	-33.9% (active)
COc1ccc2[nH]cc(-c3nc(N)nnc3-c3cn(C)c4ncc(Br)cc34)c2c1	-44.9% (active)
